{"source": "PubChem BioAssay (NCATS)", "note": "Records with an inconclusive call do not appear. Activity calls are given as the source filed them. The call rests on the fitted dose curve; in most records, active means well fitted cell-killing curve with a large enough effect; inconclusive means small, poorly fitted or top-dose-only effect, or effect the other way; inactive means no such curve, though single readings can be large or run the other way. Potency means the concentration at half of the fitted maximal effect.", "data": [{"experiment": "Quantitative High-Throughput drug screen in 47 multiple myeloma cell lines against the NCATS MIPE library collection: KMS20_JCRB cell viability assay (AID 1918973); further: nearly all actives have a fitted effect of over 45% in size", "details": "CellTiter-Glo ATP, 48 h; series mostly up to 45.8 µM; viability (% of DMSO): at the top concentration", "in_short": "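Myeloma cells (500 per well) were exposed to MIPE 4.0 compounds by pin transfer and incubated 48 hours at 37C, 5% CO2. Viability was read as ATP by CellTiter-Glo luminescence, normalised to DMSO (100%) and media-only (0%) wells.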", "values": [{"smiles": "O=C(O)c1cn(C2CC2)c2cc(N3CCNCC3)c(F)cc2c1=O", "viability (% of DMSO)": "153% (inactive)"}, {"smiles": "CCCCOc1ccc(CC(=O)NO)cc1", "Potency": "16.6 µM (active)"}, {"smiles": "NC(=O)c1cccc(N)c1", "viability (% of DMSO)": "85.4% (inactive)"}, {"smiles": "O=S(=O)(c1cccc2cnccc12)N1CCCNCC1", "viability (% of DMSO)": "110% (inactive)"}, {"smiles": "CCCCc1oc2ccc(NS(C)(=O)=O)cc2c1C(=O)c1ccc(OCCCN(CCCC)CCCC)cc1", "Potency": "9.35 µM (active)"}, {"smiles": "N[C@@H](Cc1ccc(O)c(O)c1)C(=O)O", "viability (% of DMSO)": "124% (inactive)"}, {"smiles": "Nc1ccc(S(=O)(=O)Nc2ccccn2)cc1", "viability (% of DMSO)": "107% (inactive)"}, {"smiles": "O=C(O)C1CCCN(CCC=C(c2ccccc2)c2ccccc2)C1", "note": "(centres undefined)", "viability (% of DMSO)": "145% (inactive)"}, {"smiles": "NC(=O)c1cccnc1", "viability (% of DMSO)": "115% (inactive)"}, {"smiles": "CCCN[C@H]1CCc2nc(N)sc2C1", "viability (% of DMSO)": "98.4% (inactive)"}, {"smiles": "O=S(=O)(O)CCS", "viability (% of DMSO)": "111% (inactive)"}, {"smiles": "CCCOc1ccc(C(=O)OCCN(CC)CC)cc1N", "viability (% of DMSO)": "92.6% (inactive)"}, {"smiles": "COc1ccc(C(=O)CC(=O)c2ccc(C(C)(C)C)cc2)cc1", "Potency": "2.96 µM (active)"}, {"smiles": "NS(=O)(=O)c1cc2c(cc1Cl)NC(C(Cl)Cl)NS2(=O)=O", "note": "(centres undefined)", "viability (% of DMSO)": "115% (inactive)"}]}]}
